Calls of active or inactive are those of the source. How the source made its calls: active means hit-call score of the fitted dose curve at least 0.9, where 1 is the maximum; inactive means score below 0.9.
Legend:
[1] = target: Bile acid receptor (Homo sapiens) (UniProt Q96RI1); test: ATG_IR1_CIS: Attagene CIS-FACTORIAL HepG2 Assay for human Nuclear Receptor Subfamily 1 Group H Member 4 (NR1H4), IR1 submotif (AID 2282946); conditions: IR1 reporter transcription, actives raise or lower the signal
Procedure, shortened: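 Transient MRTU transfection, HepG2; 24 h dosing; RNA → RT-PCR → 6-FAM primer extension → HpaI digest → capillary electrophoresis fluorescence. Gain/loss of signal fitted relative to DMSO.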

[2] = ATG_GRE_CIS: Attagene CIS-FACTORIAL HepG2 Assay for human Glucocorticoid Response Elements (GRE) (AID 2282947); conditions: HepG2 GRE cis-reporter, Attagene multiplex mRNA; actives raise or lower the signal
Procedure, shortened: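 HepG2 cells transiently transfected with multiple cis-promoter reporter units measure endogenous TF activity; 24 h compound exposure. Reporter mRNA quantified by RT-PCR, FAM labelling, HpaI digestion and capillary electrophoresis; bidirectional fit vs DMSO baseline.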

[3] = ATG_ISRE_CIS: Attagene CIS-FACTORIAL HepG2 Assay for human Interferon Regulatory Factor 1 (IRF1) binding to an Interferon-Stimulated Response Element (ISRE) (AID 2282948); conditions: HepG2 ISRE cis-reporter (Attagene), mRNA transcription readout; actives raise or lower the signal
Procedure, shortened: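 HepG2 cells transiently transfected with multiplexed cis-promoter reporter units; after 24 h compound exposure, reporter mRNA quantified by RT-PCR, FAM labelling, HpaI digestion and capillary electrophoresis. Bidirectional fit versus DMSO baseline.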

[4] = ATG_M_32_CIS: Attagene CIS-FACTORIAL HepG2 Assay for M32 Transcription Factor (Internal Marker) (AID 2282949); conditions: HepG2 Attagene cis-factorial M32 reporter, mRNA; actives raise or lower the signal;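 further: background control marker of the multiplexed CIS panel rather than a real target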
Procedure, shortened: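 Internal background marker read-out: RT-PCR/capillary electrophoresis fluorescence of reporter transcripts from transiently transfected HepG2 cells after 24 h chemical exposure. Activity fitted bidirectionally relative to DMSO negative control.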

[5] = ATG_M_06_CIS: Attagene CIS-FACTORIAL HepG2 Assay for M06 Transcription Factor (Internal Marker) (AID 2282950); conditions: HepG2 Attagene CIS-FACTORIAL M06 internal marker reporter; actives raise or lower the signal
Procedure, shortened: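 HepG2 cells transiently transfected with cis-regulated multiple reporter transcription units were exposed to chemical for 24 h; reporter mRNA was quantified by RT-PCR, 6-FAM primer labelling, HpaI digestion and capillary electrophoresis, fitted bidirectionally against DMSO.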

[6] = target: Hepatocyte nuclear factor 6 (Homo sapiens) (UniProt Q9UBC0); test: ATG_HNF6_CIS: Attagene CIS-FACTORIAL HepG2 Assay for human Hepatocyte Nuclear Factor 6 (HNF6) (AID 2282952); conditions: HepG2 Attagene cis-factorial HNF6 reporter transcription; actives raise or lower the signal
Procedure, shortened: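 HepG2 cells transiently transfected with cis-element-driven multiple reporter transcription units, dosed 24 h; reporter mRNA quantified by RT-PCR, FAM primer extension, HpaI digestion and capillary electrophoresis; bidirectional fit versus DMSO baseline.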

[7] = target: Heat shock factor protein 1 (Homo sapiens) (UniProt Q00613); test: ATG_HSE_CIS: Attagene CIS-FACTORIAL HepG2 Assay for human Heat Shock Transcription Factor 1 (HSE) (AID 2282953); conditions: HepG2 HSE cis-reporter, Attagene RNA transcription; actives raise or lower the signal
Procedure, shortened: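 HepG2 cells transiently transfected with multiple reporter transcription units under cis-regulatory promoter control, measuring endogenous transcription factor activity. After 24 h chemical exposure, reporter mRNA quantified by RT-PCR, fluorescent labelling, HpaI digestion and capillary electrophoresis; bidirectional fit versus DMSO.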

[8] = ATG_PBREM_CIS: Attagene CIS-FACTORIAL HepG2 Assay for human Phenobarbital-responsive Enhancer Module (PBREM) (AID 2282955); conditions: HepG2 PBREM cis-reporter, Attagene multiplexed transcription; actives raise or lower the signal
Procedure, shortened: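 HepG2, transient MRTU transfection, 24 h dosing; RNA → oligo(dT) RT → PCR → 6-FAM extension → HpaI → CE. Bidirectional fit vs DMSO.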

[9] = ATG_MRE_CIS: Attagene CIS-FACTORIAL HepG2 Assay for human Metal Responsive Element (MRE) (AID 2282954); conditions: HepG2 MRE cis-reporter transcription, Attagene multiplex; actives raise or lower the signal
Procedure, shortened: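 HepG2 cells transiently transfected with multiple cis-element reporter units measure endogenous MTF1-driven transcription. After 24 h compound exposure, reporter mRNA is quantified by RT-PCR with 6-FAM labelling, HpaI digestion and capillary electrophoresis; bidirectional fits versus DMSO.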

[10] = target: Hypoxia-inducible factor 1-alpha (Homo sapiens) (UniProt Q16665); test: ATG_HIF1a_CIS: Attagene CIS-FACTORIAL HepG2 Assay for human Hypoxia Inducible Factor 1 (HIF1A) (AID 2282951); conditions: HepG2 Attagene cis-factorial HIF1a reporter transcription; actives raise or lower the signal
Procedure, shortened: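 HepG2, transient cis-reporter library, 24 h dosing. RNA → RT (oligo dT) → PCR → 6-FAM primer extension → HpaI → CE. Bidirectional curve fit vs DMSO.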

Measured: AC50

Chain of Hepatocyte nuclear factor 6 (Homo sapiens) (Q9UBC0 whole entry, looked up): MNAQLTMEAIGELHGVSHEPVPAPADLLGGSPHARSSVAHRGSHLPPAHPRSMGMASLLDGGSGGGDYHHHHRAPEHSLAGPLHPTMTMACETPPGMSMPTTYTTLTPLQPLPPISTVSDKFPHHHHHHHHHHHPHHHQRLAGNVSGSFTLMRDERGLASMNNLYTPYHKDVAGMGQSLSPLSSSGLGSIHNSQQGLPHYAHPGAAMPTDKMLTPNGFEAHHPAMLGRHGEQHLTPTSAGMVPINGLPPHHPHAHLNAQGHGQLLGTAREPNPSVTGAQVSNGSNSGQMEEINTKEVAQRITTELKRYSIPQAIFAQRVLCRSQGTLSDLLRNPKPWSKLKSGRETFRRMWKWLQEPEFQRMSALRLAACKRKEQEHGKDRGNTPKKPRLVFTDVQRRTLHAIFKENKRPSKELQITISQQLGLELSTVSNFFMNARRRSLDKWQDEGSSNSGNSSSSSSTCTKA
Chain of Heat shock factor protein 1 (Homo sapiens) (Q00613 whole entry, looked up): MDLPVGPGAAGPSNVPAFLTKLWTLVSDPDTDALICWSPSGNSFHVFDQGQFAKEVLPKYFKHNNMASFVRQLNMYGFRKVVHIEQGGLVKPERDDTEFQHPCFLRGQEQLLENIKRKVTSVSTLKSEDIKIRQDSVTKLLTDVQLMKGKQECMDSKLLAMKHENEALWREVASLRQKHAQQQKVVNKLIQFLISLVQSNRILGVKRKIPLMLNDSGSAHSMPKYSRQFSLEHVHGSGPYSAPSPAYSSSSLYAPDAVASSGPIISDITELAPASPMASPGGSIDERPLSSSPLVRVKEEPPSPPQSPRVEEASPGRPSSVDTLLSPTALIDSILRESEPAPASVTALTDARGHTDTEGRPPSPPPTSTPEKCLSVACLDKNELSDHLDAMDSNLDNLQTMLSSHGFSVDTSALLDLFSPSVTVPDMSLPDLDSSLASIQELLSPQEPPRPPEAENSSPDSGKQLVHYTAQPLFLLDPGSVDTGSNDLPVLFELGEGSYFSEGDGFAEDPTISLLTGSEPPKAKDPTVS
Chain of Hypoxia-inducible factor 1-alpha (Homo sapiens) (Q16665 whole entry, looked up): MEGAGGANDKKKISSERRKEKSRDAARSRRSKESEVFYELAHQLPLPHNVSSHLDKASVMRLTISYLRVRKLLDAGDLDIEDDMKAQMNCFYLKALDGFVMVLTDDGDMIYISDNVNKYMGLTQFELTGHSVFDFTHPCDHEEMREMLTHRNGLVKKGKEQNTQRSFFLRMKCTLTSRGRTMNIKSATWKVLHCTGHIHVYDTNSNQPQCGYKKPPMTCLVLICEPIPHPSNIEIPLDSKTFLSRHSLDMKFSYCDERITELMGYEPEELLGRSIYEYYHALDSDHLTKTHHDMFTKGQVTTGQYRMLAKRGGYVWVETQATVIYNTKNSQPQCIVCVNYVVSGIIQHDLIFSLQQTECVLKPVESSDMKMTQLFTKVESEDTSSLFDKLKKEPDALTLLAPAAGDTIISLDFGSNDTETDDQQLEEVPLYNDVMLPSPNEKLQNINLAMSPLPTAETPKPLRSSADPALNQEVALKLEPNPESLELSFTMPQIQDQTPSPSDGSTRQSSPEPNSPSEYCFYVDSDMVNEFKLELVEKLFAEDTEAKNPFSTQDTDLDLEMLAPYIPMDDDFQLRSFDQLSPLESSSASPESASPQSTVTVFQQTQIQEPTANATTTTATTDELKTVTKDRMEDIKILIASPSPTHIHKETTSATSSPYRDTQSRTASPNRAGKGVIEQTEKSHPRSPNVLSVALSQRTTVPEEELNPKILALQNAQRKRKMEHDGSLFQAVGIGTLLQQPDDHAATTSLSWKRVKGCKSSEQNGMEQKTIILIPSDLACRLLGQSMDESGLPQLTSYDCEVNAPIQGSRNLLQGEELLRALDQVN
Chain of Bile acid receptor (Homo sapiens) (Q96RI1 whole entry, looked up): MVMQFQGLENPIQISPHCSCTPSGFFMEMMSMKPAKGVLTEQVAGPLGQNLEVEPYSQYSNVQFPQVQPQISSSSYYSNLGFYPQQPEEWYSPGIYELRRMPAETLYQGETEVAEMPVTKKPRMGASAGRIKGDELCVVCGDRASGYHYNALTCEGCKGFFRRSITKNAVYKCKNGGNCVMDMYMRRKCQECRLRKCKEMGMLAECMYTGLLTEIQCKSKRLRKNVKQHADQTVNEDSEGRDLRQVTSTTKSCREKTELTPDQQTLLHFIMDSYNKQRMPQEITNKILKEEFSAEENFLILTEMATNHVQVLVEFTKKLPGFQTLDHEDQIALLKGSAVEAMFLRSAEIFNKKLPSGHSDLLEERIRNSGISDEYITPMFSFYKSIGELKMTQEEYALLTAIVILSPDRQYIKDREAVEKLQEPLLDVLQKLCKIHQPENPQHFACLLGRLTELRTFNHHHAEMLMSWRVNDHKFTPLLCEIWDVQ

CC(C)(Oc1ccc(CCNC(=O)c2ccc(Cl)cc2)cc1)C(=O)O
not listed: [9] | [10]
inactive: all other assays above

CC(=O)C(C)=O
active: [1] 28.8 µM
not listed: [10]
inactive: all other assays above

C#C[C@]1(O)CC[C@H]2[C@@H]3CCC4=Cc5oncc5C[C@]4(C)[C@H]3CC[C@@]21C
active: [1] 23.5 µM | [3] 31.2 µM | [6] 60.9 µM | [9] 27.3 µM | [8] 5.83 µM
inactive: [2] | [4] | [5]

CCC(C(=O)NC(N)=O)c1ccccc1 (stereo not drawn)
not listed: [8] | [10]
inactive: all other assays above

Cc1ncc([N+](=O)[O-])n1C
not listed: [9]
inactive: all other assays above

O=Cc1ccc(Cl)c([N+](=O)[O-])c1
inactive: [2] | [4] | [5] | [8]
active: [1] 63.7 µM | [3] 149 µM | [6] 134 µM | [7] 142 µM | [9] 142 µM

OCCN1CCNCC1
not listed: [4] | [7]
inactive: all other assays above

CC(=O)O[C@]1(C(C)=O)CC[C@H]2[C@@H]3C[C@H](C)C4=CC(=O)CC[C@]4(C)[C@H]3CC[C@@]21C
active: [3] 67.1 µM | [9] 49.9 µM
not listed: [7] | [10]
inactive: all other assays above

COc1cc(C(C)(C)C)c(O)c(C(C)(C)C)c1
active: [1] 69.8 µM
not listed: [4] | [8]
inactive: all other assays above

CC(=O)OCc1ccc2c(c1)OCO2
not listed: [7]
inactive: all other assays above

CN(C)CCCN
not listed: [9]
inactive: all other assays above

C=CC[N+](C)(C)CC=C
inactive: [2] | [3] | [4] | [5] | [10] | [6]

O=P(c1ccccc1)(c1ccccc1)c1ccccc1
not listed: [2] | [7]
inactive: all other assays above

c1ccc2c(c1)c1cccc3ccc4cccc2c4c31
not listed: [4] | [10]
inactive: all other assays above

CC(=O)[C@H]1CC[C@H]2[C@@H]3CC=C4C[C@@H](O)CC[C@]4(C)[C@H]3CC[C@]12C
active: [3] 36 µM
not listed: [2] | [7]
inactive: all other assays above

CCCCO
not listed: [2] | [8]
inactive: all other assays above

CNCCO
not listed: [2] | [8]
inactive: all other assays above

Cc1ccc2sc3cccc(C)c3c2c1
active: [10] 52.9 µM
not listed: [3]
inactive: all other assays above

Reference: PubChem BioAssay (EPA / NIEHS)
